IDH1 R132H inh: qHTS for Inhibitors of mutant isocitrate dehydrogenase 1 (IDH1): qHTS; 390,000 compounds, 0.093% hits; Potency, µM (top dose mostly 76.6 µM), without a hit: at the highest dose activity change, negative = inhibition, hits mostly inhibitors; IDH1-R132H enzyme, NADPH consumption, diaphorase/resazurin fluorescence; also: potency is read from the fitted curve at half-maximal effect; % is scaled to controls: 0 for no effect and ±100 for the full control effect; nearly all actives have a fitted effect of over 65% in size
Target sequence (O75874 whole entry R132H, stated change not applied): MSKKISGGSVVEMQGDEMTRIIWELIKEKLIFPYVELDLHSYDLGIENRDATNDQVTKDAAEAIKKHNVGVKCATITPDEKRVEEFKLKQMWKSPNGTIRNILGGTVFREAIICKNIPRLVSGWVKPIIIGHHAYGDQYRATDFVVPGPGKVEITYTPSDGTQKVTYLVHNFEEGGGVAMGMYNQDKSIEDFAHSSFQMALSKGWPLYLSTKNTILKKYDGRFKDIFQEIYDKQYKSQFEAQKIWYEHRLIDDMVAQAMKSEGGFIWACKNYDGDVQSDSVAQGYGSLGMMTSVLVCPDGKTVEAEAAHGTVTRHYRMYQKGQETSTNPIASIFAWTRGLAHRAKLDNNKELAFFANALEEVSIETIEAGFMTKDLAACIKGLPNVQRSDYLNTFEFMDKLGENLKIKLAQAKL
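IDH1-R132H (0.5 ug/mL) preincubated 30 min with compound, then NADPH (0.016 mM) and alpha-KG (2 mM) added; 80 min at RT, pH 7.5. Remaining NADPH coupled via diaphorase/resazurin to fluorescence (540/590 nm); concentration-response curves normalized to no-enzyme control.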
gsp ag: qHTS for Agonist of gsp, the Etiologic Mutation Responsible for Fibrous Dysplasia/McCune-Albright Syndrome: qHTS | gsp mutant cells, cAMP HTRF, 30 min | 340,000 compounds, 0.13% hits | Potency, µM (top dose mostly 76.9 µM), for inactives: at the highest dose activation (cAMP increase), actives largely listed as activators | AID 624287, 2012; active = well fitted activation curve with a large enough effect; inconclusive = small, poorly fitted or top-dose-only effect, or another doubt; inactive = no such curve, though single readings can be large or run the other way; cell line not stated here;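 also: phosphodiesterase inhibitor Ro 20-1724 added with compounds to block cAMP breakdown; potency is read from the fitted curve at half-maximal effect; nearly all actives have a fitted effect of over 60% in size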
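Cells in DMEM/10% FBS with G418 were pretreated with compounds in DMSO plus […] (300 uM stock) for 30 min at 37C. cAMP was measured by HTRF (cAMP-d2 plus anti-cAMP antibody-K) after 30 min at room temperature.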
BRCA1 expr up: qHTS Assay to Identify Small Molecule Activators of BRCA1 Expression; 380,000 compounds, 1.1% hits; MCF7-BRCA1-FFLuc reporter, luminescence, 48 h; response scale: scaled: vehicle 0%, 10 µM genistein 100%; Potency, µM (top dose mostly 46.1 µM), for inactives: at the highest dose activation, hits mostly activators; AID 624202, 2012; also: potency is read from the fitted curve at half-maximal effect; nearly all actives have a fitted effect of over 80% in size
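MCF7 cells carrying a BRCA1-firefly luciferase reporter (2000 cells/well, phenol-red free MEM) were attached for 2 h at 37 °C, then given compounds for 48 h. Luminescence was read 15 min after luciferase reagent; activity normalized to genistein (10 microM) and DMSO.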
IL-2 act: qHTS of IL-2 Activators | IL-2 activation reporter assay, cell-based qHTS; stimulated with anti-CD3/CD4/CD28 beads; in transgenic mouse T cells | activation, % (series mostly up to about 46 µM) | 360,000 compounds, 0.065% hits; in the data active = activation above about 50%; inconclusive = mostly about 30% to 49%; also: 0% is about no effect
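Screening format: compound pinned onto unstimulated transgenic mouse T cells, 60 min incubation, then anti-CD3/anti-CD4/anti-CD28 bead stimulation for 18 hours at 37 degrees C, followed by EGFP and DsRed detection.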
gsp antagonist: qHTS for Antagonists of gsp, the Etiologic Mutation Responsible for Fibrous Dysplasia/McCune-Albright Syndrome: qHTS | gsp-mutant cells, cAMP HTRF, 30 min | Potency, µM (titrated, usually from 76.9 µM), for the others: at the highest dose activity change, negative = inhibition, most hits filed as inhibitors | 340,000 compounds, 0.4% hits | AID 624288, 2012; calls by dose curve; cell line not stated here;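 also: intracellular cAMP measured with PDE inhibitor Ro 20-1724 present during compound exposure; potency is read from the fitted curve at half-maximal effect; % is scaled to controls: 0 for no effect and ±100 for the full control effect; nearly all actives have a fitted effect of over 65% in size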
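HTRF cAMP read-out (cAMP-d2 plus anti-cAMP antibody-K in lysis buffer, 30 min RT). Before lysis, cells are exposed to compounds with […] for 30 min at 37C in DPBS containing Ca/Mg, BSA and Tween 20.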
IDH1 autofl: qHTS for Inhibitors of mutant isocitrate dehydrogenase 1 (IDH1): Cherrypicks Autofluorescence Interference; shares compounds with IDH1 R132H inh; Resorufin detection reagent fluorescence interference, cell-free; inhibition of signal, % at 51.2 µM; 750 tested, under 10 active;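 also: 0% = wells with normal resorufin and full inhibition = wells lacking resorufin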
WT IDH1 inh: qHTS for Inhibitors of mutant isocitrate dehydrogenase 1 (IDH1): Cherrypicks in WT IDH1; shares compounds with IDH1 R132H inh; WT IDH1 enzyme, NADPH diaphorase/resazurin fluorescence; Potency, µM (doses to about 115 µM), inactives show top-dose activity change, negative = inhibition, most hits filed as inhibitors; 750 compounds, 9% hits;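 also: potency is read from the fitted curve at half-maximal effect; 0% = full WT IDH1 enzyme control and full inhibition = no enzyme wells; nearly all actives have a fitted effect of over 55% in size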
Target sequence (O75874 whole entry, looked up): as the sequence (O75874 whole entry R132H, stated change not applied) above, with H132R counted along it
IDH1 R132H conf: qHTS for Inhibitors of mutant isocitrate dehydrogenase 1 (IDH1): Confirmation of Cherrypicks; IDH1 R132H enzyme, NADPH diaphorase/resazurin fluorescence; shares compounds with IDH1 R132H inh; 750 compounds, 83% hits; Potency, µM (series often up to 76.6 µM), inactives show at the highest dose activity change, negative = inhibition, most hits filed as inhibitors; also: potency is read from the fitted curve at half-maximal effect; nearly all actives have a fitted effect of over 50% in size
* hit, by the source's call; ? = inconclusive; nt = no result shown; [ ] = another dose, or the depositor's remark. An excerpt weighted towards active compounds, which were near 1.5% of everything screened. Unless noted, calls follow the shape of the dose curve; as a rule, active = well fitted curve in the direction sought with a large enough effect; inconclusive = small, poorly fitted or top-dose-only effect, or another doubt; inactive = no such curve, though single readings can be large; an effect the other way counts as inactive or inconclusive.

SMILES	IDH1 R132H inh	gsp ag	BRCA1 expr up	IL-2 act	gsp antagonist	IDH1 autofl	WT IDH1 inh	IDH1 R132H conf
Cc1ccc(C(C(=O)NC2CCCCC2)N(C(=O)Cc2c[nH]c3ccccc23)c2ccccc2)o1 (configuration not stated)	?	-39%	-57%	-3	2%	-9	-12%	7.1µM*
Cn1c(SSc2ccc(-c3cccnc3)n2C)ccc1-c1cccnc1	10µM*	-2%	-87%	-1	9%	1	360%	35µM*
CCN1CCN(C(=O)c2ccc3c(c2)N(Cc2ccc(C)cc2)CCS3)CC1	11%	14%	-26%	2	-7%	nt	nt	nt
CCN1CC=C2C(C#N)=C(N)C(C#N)(C#N)C(c3cc(Cl)ccc3Cl)C2C1 (configuration not stated)	?	21%	-25%	0	-10%	3	6%	-17%
Cc1ccc(C)c(N(C)C(=O)c2cc3c(=O)[nH]c4ccc(C)cc4c3s2)c1	21µM*	-28%	-57%	0	-5%	-3	?	11µM*
Cc1ccc(CNC(=O)NCc2ccccc2)cc1	0%	-2%	49%	-1	13%	nt	nt	nt
Cc1ccc(N(C(=O)c2nsc(Cl)c2Cl)C(C(=O)NC2CCCC2)c2ccc(O)cc2)cc1C (configuration not stated)	?	5%[15.4 µM]	-87%	-5	?	1	16%	14µM*
CCC1C/C(=C\c2cccnc2)C(=O)/C(=C/c2cccnc2)C1 (configuration not stated)	52µM*	7%	-93%	-1	-7%	-16	-8%	32µM*
CCC(Oc1ccccc1-c1nnc(-c2ccccc2)o1)C(=O)Nc1ccc(C(C)=O)cc1 (configuration not stated)	-9%	nt	0%	nt	nt	nt	nt	nt
COc1cccc(OCCOc2ccccc2[N+](=O)[O-])c1	4%	2%	?	-5	-17%	nt	nt	nt
COc1cccc(C2c3c(-c4ccccc4O)n[nH]c3C(=O)N2CCc2ccc(OC)c(OC)c2)c1 (configuration not stated)	?	nt	nt	nt	nt	-1	10%	25µM*
CNC(=O)/C(C#N)=C/c1c(N(Cc2ccccc2)Cc2ccccc2)nc2c(C)cccn2c1=O	52µM*	19%	-37%	-1	-1%	-1	2%	14µM*
CC(C)(C)C(=O)O/N=C(\N)c1ccc(-c2csnn2)cc1	-3%	16%[15.4 µM]	0%	-1	-23%	nt	nt	nt
Cc1ccc(NC(=O)CCC(=O)c2cccs2)cc1F	-4%	-6%[15.4 µM]	13µM*	-2	4%	nt	nt	nt
Cc1cc(C)n(CC(O)COc2ccc(Cl)cc2)n1 (configuration not stated)	-1%	3%[15.4 µM]	-3%	1	3%	nt	nt	nt
COc1ccc(CC(=O)Nc2nnc(C(C)C)s2)cc1	5%	16%[15.4 µM]	15%	-1	-3%	nt	nt	nt
CC/C(=C\C1CCCCC1)C(NP(=O)(c1ccccc1)c1ccccc1)c1ccccc1 (configuration not stated)	28µM*	nt	-63%	0	-10%	-7	1%	22µM*
COc1ccc(NC(=O)Nc2ccc(Br)cn2)cc1OC	-8%	2%	?	3	1%	nt	nt	nt
CCOC(=O)c1c(-c2cccs2)csc1NC(=O)CN(CC)CC	-5%	16%	-32%[1.84 µM]	-2	-12%	nt	nt	nt
COc1cc(NC(=O)Cn2c(=O)nc(-c3ccccc3F)c3cc(Cl)ccc32)cc(OC)c1	7%	nt	nt	nt	nt	nt	nt	nt
CCOC(=O)C1CCN(C(c2cccnc2)c2c(NC(=O)c3ccco3)sc(C)c2C)CC1 (configuration not stated)	?	-29%	-69%	0	-15%	1	-3%	28µM*
CC(C)COC(=O)N1CCCCC1c1cc(C(=O)N2CCOCC2)no1 (configuration not stated)	nt	nt	18%	0	nt	nt	nt	nt
CC(=O)c1cccc(OCc2cc(C(=O)N(C)CCc3cnn(C)c3)no2)c1	4%	-16%	46%	1	2%	nt	nt	nt
CCN(CC(=O)Nc1ccc(NC(C)=O)cc1)C(=O)c1ccc(N(C)S(=O)(=O)c2ccc(C)cc2)cc1	-13%	?	0%	3	2%	nt	nt	nt
CC1(C)CCC(c2ccc(Cl)cc2)=C(CN2CCN(c3ccc(C(=O)NS(=O)(=O)c4ccc(N[C@H](CCN5CCOCC5)CSc5ccccc5)c(S(=O)(=O)C(F)(F)F)c4)cc3)CC2)C1	nt	nt	-38%	nt	nt	nt	nt	nt
CCN(CC)C(=O)c1sc2c(c1C)c(=O)n(-c1ccccc1)c(=O)n2Cc1c(C)cc(C)cc1C	40µM*	nt	nt	nt	nt	-5	-5%	35µM*
S=C(NCCCc1cnc[nH]1)NCCCN(Cc1ccc(Cl)cc1)c1ncc(Br)cn1	nt	nt	0%	nt	nt	nt	nt	nt
O=C(NNc1cc(Cl)cc(Cl)c1)c1sccc1Cl	nt	nt	0%	nt	nt	nt	nt	nt
Cc1ccc(C(C(=O)NC2CCCCC2)N(Cc2ccco2)C(=O)Cn2cnc3ccccc32)cc1 (configuration not stated)	29µM*	-19%	-40%	0	2%	-5	-2%	13µM*
C=CCn1c2ccccc2c(=O)c2cc(C#CC[C@@H](C)O)ccc21	36%	nt	3.5µM*	0	-7%	nt	nt	nt

Compound activity (PubChem BioAssay)
